Measurements as given in PubChem BioAssay (NCATS).
Inconclusive results are not listed. The source made the active and inactive calls. Calls follow the shape of the dose curve; as a rule, active = well fitted curve in the direction sought with a large enough effect; inconclusive = small, poorly fitted or top-dose-only effect, or another doubt; inactive = no such curve, though single readings can be large; an effect the other way counts as inactive or inconclusive.

Key:
[1] = qHTS assay for measurement of the activity of small molecule inhibitors on Zika virus induced Caspase-3 activity in human iPSC derived neural progenitor cells (hNPCs) (AID 1224857); also: nearly all actives have a fitted effect of over 65% in size
Summary of the method: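 Values are percent inhibition of virus-induced caspase-3/7 signal, scaled between uninfected cells and ZIKV-infected cells. Infection used 2 FFU/cell for 6 h after 1 h compound exposure.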

[2] = qHTS assay for measurement of the activity of small molecule inhibitors on Zika virus induced Caspase-3 activity in human astrocytoma cells (AID 1224859)
Summary of the method: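 Compound added 1 h pre-infection; ZIKV 2 FFU/cell on SNB-19 cells, 6 h, 37 C/5% CO2. Caspase-Glo 3/7 luminescence; values as % inhibition of ZIKV-induced caspase activity.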

[3] = qHTS assay to identify small molecule inhibitors of chordoma cells - UCH-1 (AID 1259355); also: nearly all actives have a fitted effect of over 55% in size
Summary of the method: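 Cells (800/well) were seeded and left overnight at 37 C, 5% CO2, then treated with drugs at 15 concentrations plus a combination mix of auranofin, camptothecin, doxorubicin, rubitecan and topotecan. Viability after 48hr was read by CellTiter-Glo luminescence.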

[4] = qHTS assay to identify small molecule inhibitors of chordoma cells - UCH-2 (AID 1259356); also: series mostly up to about 46 µM
[5] = P-glycoprotein substrates identified in KB-8-5-11 adenocarcinoma cell line, qHTS therapeutic library screen (AID 1346987); conditions: outcome: dose series up to 44.5 µM; also: series mostly up to about 44 µM; nearly all actives have a fitted effect of over 65% in size
Summary of the method: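 KB-8-5-11, a colchicine-selected P-gp-overexpressing KB-3-1 subline, was grown without colchicine for the assay. Cells were seeded at 500 cells/well, dosed in concentration-response and incubated 72 h at 37 degree C, 5% CO2. Viability was read by CellTiter-Glo luminescence.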

[6] = NS1 protein of Zika virus - qHTS assay to identify small molecule inhibitors in human HEK 293 cells (AID 1347053); also: series mostly up to about 46 µM; nearly all actives have a fitted effect of over 55% in size
Summary of the method: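 HEK 293 cells, seeded 20 h at 37 C, were pretreated with compound 1 h, then infected with ZIKV MR766 (MOI = 0.5) for 24 h. NS1 was read by TR-FRET with two anti-NS1 antibodies, normalized to uninfected and infected wells.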

[7] = qHTS of pediatric cancer cell lines to identify multiple opportunities for drug repurposing: Primary screen for TC32 cells (AID 1347089); also: nearly all actives have a fitted effect of over 60% in size
Summary of the method: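 Measured quantity: luminescence from CellTiter-Glo, reflecting metabolically active TC32 cells following 48 h of compound. Curves came straight from multi-point titrations, with 8 or 11 points in primary and 11 in confirmatory screening.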

[8] = qHTS of pediatric cancer cell lines to identify multiple opportunities for drug repurposing: Primary screen for DAOY cells (AID 1347090); also: series mostly up to about 46 µM; nearly all actives have a fitted effect of over 55% in size
Summary of the method: (§1)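 Viability measured as metabolically active cells via CellTiter-Glo luminescence following 48 hours of compound exposure, 11-point dilutions in confirmatory testing. 500-1,000 cells/well plated 5 hours before dosing; controls were DMSO and 2.3 µM bortezomib.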

[9] = qHTS of pediatric cancer cell lines to identify multiple opportunities for drug repurposing: Primary screen for SJ-GBM2 cells (AID 1347091)
Summary of the method: as §1

[10] = qHTS of pediatric cancer cell lines to identify multiple opportunities for drug repurposing: Primary screen for A673 cells (AID 1347092); also: nearly all actives have a fitted effect of over 45% in size
Summary of the method: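 Cells are plated, rested 5 h, dosed by pintool, incubated 48 h, then lysed with CellTiter-Glo and read by luminescence. DMSO is the neutral control; bortezomib at 2.3 uM final is the positive control.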

[11] = qHTS of pediatric cancer cell lines to identify multiple opportunities for drug repurposing: Primary screen for SK-N-MC cells (AID 1347093); also: series mostly up to about 46 µM
Summary of the method: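 Metabolically active cells were quantified by ATP-dependent luminescence (CellTiter-Glo, 15 min at room temperature) following 48 h treatment. Cells had been plated at 500-1,000 per well and settled for 5 h beforehand.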

[12] = qHTS of pediatric cancer cell lines to identify multiple opportunities for drug repurposing: Primary screen for BT-37 cells (AID 1347094); also: series mostly up to about 57 µM
Summary of the method: (§2)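 500-1,000 cells/well; 5 h pre-incubation 37 °C/5% CO2; compound pinned; 48 h; CellTiter-Glo, 15 min RT; luminescence. MIPE 11-pt from 0.78 nM, NPC 8-pt from 0.59 nM final. Bortezomib 2.3 µM final as positive control.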

[13] = qHTS of pediatric cancer cell lines to identify multiple opportunities for drug repurposing: Primary screen for NB-EBc1 cells (AID 1347095)
Summary of the method: as §2

[14] = qHTS of pediatric cancer cell lines to identify multiple opportunities for drug repurposing: Primary screen for U-2 OS cells (AID 1347096); also: nearly all actives have a fitted effect of over 50% in size
Summary of the method: (§3)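 Viability after 48 h compound treatment at 37C, 500-1,000 cells/well, read as ATP luminescence with CellTiter-Glo. Primary screens used 11-point (MIPE, 0.78 nM-46 µM) or 8-point (NPC, 0.59 nM-46 µM) final concentrations; follow-up screens used 11-point dilutions.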

[15] = qHTS of pediatric cancer cell lines to identify multiple opportunities for drug repurposing: Primary screen for Saos-2 cells (AID 1347097); also: nearly all actives have a fitted effect of over 40% in size
Summary of the method: as §2

[16] = qHTS of pediatric cancer cell lines to identify multiple opportunities for drug repurposing: Primary screen for SK-N-SH cells (AID 1347098);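 also: DMSO served as neutral control and bortezomib at 2.3 µM as positive control; nearly all actives have a fitted effect of over 65% in size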
Summary of the method: (§4)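 Cells (500-1,000/well) rested 5 h, then received compounds for 48 h; metabolically active cells were measured by CellTiter-Glo luminescence. Final concentrations spanned up to 46 µM (MIPE, 11-point) or 0.59 nM-46 µM (NPC, 8-point) in primary screens, 11-point in follow-ups.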

[17] = qHTS of pediatric cancer cell lines to identify multiple opportunities for drug repurposing: Primary screen for NB1643 cells (AID 1347099); also: nearly all actives have a fitted effect of over 50% in size
Summary of the method: as §2

[18] = qHTS of pediatric cancer cell lines to identify multiple opportunities for drug repurposing: Primary screen for LAN-5 cells (AID 1347100)
Summary of the method: as §3

[19] = qHTS of pediatric cancer cell lines to identify multiple opportunities for drug repurposing: Primary screen for BT-12 cells (AID 1347101); also: nearly all actives have a fitted effect of over 25% in size
Summary of the method: as §4

Measured: Potency

CC(=O)Nc1ccc(C(=O)O)cc1
inactive: [1] | [2] | [3] | [4] | [5] | [6] | [7] | [8] | [9] | [10] | [11] | [12] | [13] | [14] | [15] | [16] | [17] | [18]

CC(=O)Oc1cccc(O)c1
inactive: [1] | [2] | [3] | [4] | [5] | [6] | [7] | [8] | [9] | [10] | [11] | [12] | [13] | [14] | [15] | [16] | [17] | [18] | [19]

NS(=O)(=O)c1cc(-c2nn[nH]n2)c(NCc2cccs2)cc1Cl
inactive: [1] | [2] | [3] | [4] | [5] | [6] | [7] | [8] | [9] | [10] | [11] | [12] | [13] | [14] | [15] | [16] | [17] | [18] | [19]

CN1C(=O)CC(c2ccccc2)C1=O (centres undefined)
inactive: [1] | [2] | [3] | [4] | [5] | [6] | [7] | [8] | [9] | [10] | [11] | [12] | [13] | [14] | [15] | [16] | [17] | [18] | [19]

CCCCCOC(=O)Nc1nc(=O)n([C@@H]2O[C@H](C)[C@@H](O)[C@H]2O)cc1F
inactive: [1] | [2] | [3] | [4] | [5] | [6] | [7] | [8] | [9] | [10] | [11] | [12] | [13] | [14] | [15] | [16] | [17] | [18]

O=C(O)c1ccc(OCCCOc2ccc(C(=O)O)cc2)cc1
inactive: [1] | [2] | [3] | [4] | [5] | [6] | [7] | [8] | [9] | [10] | [11] | [12] | [13] | [14] | [15] | [16] | [17] | [18] | [19]

Cn1c([N+](=O)[O-])cnc1COC(N)=O
inactive: [1] | [2] | [3] | [4] | [5] | [6] | [7] | [8] | [9] | [10] | [11] | [12] | [13] | [14] | [15] | [16] | [17] | [18] | [19]

O=c1[nH]c(=O)c2ccccc2o1
inactive: [1] | [2] | [3] | [4] | [5] | [6] | [7] | [8] | [9] | [10] | [11] | [12] | [13] | [14] | [15] | [16] | [17] | [18] | [19]

O=C(O)c1ccc[n+]([O-])c1
inactive: [1] | [2] | [3] | [4] | [5] | [6] | [7] | [8] | [9] | [10] | [11] | [12] | [13] | [14] | [15] | [16] | [17] | [18] | [19]

NC(N)=NS(=O)(=O)c1ccc(N)cc1
inactive: [1] | [2] | [3] | [4] | [5] | [6] | [7] | [8] | [9] | [10] | [11] | [12] | [13] | [14] | [15] | [16] | [17] | [18] | [19]

CCCCCC(C)N (centres undefined)
inactive: [1] | [2] | [3] | [4] | [5] | [6] | [7] | [8] | [9] | [10] | [11] | [12] | [13] | [14] | [15] | [16] | [17] | [18] | [19]

CC(=O)N[C@H]1[C@H]([C@H](O)[C@H](O)CO)OC(C(=O)O)=C[C@@H]1N=C(N)N
inactive: [1] | [2] | [3] | [4] | [5] | [6] | [7] | [8] | [9] | [10] | [11] | [12] | [13] | [14] | [15] | [16] | [17] | [18]

O=C(NCCCN1CCOCC1)c1ccc(Cl)cc1
inactive: [1] | [2] | [3] | [4] | [5] | [6] | [7] | [8] | [9] | [10] | [11] | [12] | [13] | [14] | [15] | [16] | [17] | [18] | [19]
